Targets with a hit are over-represented here; the source holds about 7,900 in all. About 0.6% of all pairs of compound and target were hits. Values without a mark were called inactive.

Chain of UniProt Q8IVT5 (Q8IVT5 whole entry, looked up): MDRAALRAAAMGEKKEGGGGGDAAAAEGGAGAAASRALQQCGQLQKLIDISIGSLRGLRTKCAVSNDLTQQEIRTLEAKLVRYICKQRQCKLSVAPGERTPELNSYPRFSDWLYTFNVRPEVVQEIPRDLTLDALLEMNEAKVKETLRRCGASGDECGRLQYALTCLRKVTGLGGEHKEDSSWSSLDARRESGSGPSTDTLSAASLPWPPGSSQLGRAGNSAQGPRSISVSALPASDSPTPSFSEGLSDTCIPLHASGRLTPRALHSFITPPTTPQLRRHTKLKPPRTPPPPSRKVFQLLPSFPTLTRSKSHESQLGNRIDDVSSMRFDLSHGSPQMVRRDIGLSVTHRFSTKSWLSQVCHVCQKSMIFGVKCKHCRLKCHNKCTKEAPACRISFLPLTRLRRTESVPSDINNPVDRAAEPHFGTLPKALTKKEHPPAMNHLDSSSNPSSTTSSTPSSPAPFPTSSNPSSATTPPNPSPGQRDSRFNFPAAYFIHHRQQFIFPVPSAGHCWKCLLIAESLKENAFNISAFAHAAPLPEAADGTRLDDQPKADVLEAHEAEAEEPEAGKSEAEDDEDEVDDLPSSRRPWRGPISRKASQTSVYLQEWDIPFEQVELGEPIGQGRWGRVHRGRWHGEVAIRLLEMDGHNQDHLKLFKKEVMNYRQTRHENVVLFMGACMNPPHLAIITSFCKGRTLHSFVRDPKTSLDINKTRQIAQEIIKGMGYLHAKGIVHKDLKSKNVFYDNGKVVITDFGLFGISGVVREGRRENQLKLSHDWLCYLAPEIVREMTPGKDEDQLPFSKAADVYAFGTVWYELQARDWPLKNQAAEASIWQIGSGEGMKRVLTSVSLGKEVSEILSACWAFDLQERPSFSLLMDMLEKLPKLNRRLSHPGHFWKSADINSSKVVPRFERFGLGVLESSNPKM
Chain of UniProt Q8NC56 (Q8NC56 whole entry, looked up): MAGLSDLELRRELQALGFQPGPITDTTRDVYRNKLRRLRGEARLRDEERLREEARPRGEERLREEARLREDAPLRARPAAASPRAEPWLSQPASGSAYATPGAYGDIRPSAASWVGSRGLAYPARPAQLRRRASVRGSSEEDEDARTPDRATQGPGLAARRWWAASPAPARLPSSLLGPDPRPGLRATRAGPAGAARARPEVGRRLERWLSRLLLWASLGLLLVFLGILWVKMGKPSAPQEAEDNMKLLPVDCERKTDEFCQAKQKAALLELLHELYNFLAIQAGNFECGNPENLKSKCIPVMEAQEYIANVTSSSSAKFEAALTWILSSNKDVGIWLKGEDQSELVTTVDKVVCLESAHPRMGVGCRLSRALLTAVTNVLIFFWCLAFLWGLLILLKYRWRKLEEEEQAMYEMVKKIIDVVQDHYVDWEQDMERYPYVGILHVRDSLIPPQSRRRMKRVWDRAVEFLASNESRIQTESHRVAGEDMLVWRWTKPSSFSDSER
Chain of UniProt O95232 (O95232 whole entry, looked up): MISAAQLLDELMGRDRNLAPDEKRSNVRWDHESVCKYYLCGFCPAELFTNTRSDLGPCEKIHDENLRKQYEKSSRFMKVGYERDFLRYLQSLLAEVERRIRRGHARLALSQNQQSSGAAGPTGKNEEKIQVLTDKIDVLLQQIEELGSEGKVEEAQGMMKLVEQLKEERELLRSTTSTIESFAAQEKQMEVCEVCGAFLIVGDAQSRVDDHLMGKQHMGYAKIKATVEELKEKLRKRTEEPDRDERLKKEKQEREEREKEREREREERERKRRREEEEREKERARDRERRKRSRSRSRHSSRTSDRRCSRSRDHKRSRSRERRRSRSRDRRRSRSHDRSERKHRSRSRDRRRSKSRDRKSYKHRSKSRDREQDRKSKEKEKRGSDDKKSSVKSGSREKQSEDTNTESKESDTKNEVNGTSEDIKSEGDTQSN
Chain of UniProt Q9UI26 (Q9UI26 whole entry, looked up): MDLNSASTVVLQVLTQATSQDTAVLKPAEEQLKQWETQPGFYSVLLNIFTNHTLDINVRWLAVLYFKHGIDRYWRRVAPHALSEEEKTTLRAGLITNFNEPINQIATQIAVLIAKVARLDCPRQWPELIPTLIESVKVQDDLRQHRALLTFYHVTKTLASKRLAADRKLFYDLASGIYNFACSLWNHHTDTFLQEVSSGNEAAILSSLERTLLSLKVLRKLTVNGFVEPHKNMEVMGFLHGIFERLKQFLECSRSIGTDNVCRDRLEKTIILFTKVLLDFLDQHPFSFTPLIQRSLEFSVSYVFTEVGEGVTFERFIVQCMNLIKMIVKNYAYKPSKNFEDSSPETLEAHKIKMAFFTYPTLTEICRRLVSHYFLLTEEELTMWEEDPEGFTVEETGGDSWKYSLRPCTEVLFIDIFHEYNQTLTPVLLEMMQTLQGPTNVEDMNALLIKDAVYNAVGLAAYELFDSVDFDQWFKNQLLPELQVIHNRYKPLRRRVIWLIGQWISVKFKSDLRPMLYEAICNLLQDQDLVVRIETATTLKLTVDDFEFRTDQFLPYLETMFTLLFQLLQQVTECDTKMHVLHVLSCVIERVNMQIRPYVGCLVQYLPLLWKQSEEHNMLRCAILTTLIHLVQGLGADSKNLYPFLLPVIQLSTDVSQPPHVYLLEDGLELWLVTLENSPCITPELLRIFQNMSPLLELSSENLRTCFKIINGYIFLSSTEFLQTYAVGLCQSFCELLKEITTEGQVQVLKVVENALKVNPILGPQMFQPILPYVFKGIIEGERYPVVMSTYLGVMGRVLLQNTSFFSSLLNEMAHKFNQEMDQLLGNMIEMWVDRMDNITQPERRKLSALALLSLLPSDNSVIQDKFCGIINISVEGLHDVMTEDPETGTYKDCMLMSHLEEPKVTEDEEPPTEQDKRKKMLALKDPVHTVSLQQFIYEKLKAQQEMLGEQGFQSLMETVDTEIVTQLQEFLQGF
Chain of UniProt Q12906 (Q12906 whole entry, looked up): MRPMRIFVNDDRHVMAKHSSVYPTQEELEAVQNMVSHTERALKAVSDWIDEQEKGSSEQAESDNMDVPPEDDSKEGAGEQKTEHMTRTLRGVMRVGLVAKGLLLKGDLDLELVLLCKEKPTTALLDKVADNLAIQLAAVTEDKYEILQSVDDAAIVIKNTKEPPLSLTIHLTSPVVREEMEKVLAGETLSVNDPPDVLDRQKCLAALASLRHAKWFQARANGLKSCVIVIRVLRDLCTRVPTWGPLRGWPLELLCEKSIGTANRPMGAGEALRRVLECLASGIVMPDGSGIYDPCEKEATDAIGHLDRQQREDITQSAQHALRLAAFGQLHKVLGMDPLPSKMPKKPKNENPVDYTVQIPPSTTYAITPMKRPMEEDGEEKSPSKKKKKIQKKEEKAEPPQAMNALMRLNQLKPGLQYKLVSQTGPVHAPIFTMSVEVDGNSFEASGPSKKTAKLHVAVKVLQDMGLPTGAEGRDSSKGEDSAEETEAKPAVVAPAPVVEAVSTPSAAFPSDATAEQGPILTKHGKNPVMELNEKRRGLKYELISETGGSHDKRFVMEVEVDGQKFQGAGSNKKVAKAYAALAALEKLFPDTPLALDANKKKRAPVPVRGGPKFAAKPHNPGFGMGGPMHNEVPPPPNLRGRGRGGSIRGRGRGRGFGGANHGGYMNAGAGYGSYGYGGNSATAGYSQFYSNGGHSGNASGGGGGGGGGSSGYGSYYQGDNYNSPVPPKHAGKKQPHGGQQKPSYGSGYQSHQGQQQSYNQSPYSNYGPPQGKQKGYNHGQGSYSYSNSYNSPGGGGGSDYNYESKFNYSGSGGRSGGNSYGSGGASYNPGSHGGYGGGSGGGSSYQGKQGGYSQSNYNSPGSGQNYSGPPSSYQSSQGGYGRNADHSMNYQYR
Chain of UniProt Q9HCC0 (Q9HCC0 whole entry, looked up): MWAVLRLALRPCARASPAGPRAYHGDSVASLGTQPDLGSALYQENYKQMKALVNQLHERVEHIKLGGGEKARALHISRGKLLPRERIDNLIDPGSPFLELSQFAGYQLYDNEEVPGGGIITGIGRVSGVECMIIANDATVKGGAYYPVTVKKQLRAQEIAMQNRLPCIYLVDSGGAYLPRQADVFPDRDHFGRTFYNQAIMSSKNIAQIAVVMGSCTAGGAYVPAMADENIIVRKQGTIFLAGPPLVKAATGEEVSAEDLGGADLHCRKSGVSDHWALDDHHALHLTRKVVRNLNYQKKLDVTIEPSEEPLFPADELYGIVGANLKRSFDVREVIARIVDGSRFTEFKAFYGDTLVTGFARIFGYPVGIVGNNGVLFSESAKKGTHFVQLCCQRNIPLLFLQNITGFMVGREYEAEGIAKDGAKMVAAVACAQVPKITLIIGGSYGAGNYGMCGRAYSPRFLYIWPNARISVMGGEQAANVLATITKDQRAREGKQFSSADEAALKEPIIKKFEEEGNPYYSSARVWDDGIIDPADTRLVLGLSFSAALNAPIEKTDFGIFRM
Chain of UniProt Q96AQ8 (Q96AQ8 whole entry, looked up): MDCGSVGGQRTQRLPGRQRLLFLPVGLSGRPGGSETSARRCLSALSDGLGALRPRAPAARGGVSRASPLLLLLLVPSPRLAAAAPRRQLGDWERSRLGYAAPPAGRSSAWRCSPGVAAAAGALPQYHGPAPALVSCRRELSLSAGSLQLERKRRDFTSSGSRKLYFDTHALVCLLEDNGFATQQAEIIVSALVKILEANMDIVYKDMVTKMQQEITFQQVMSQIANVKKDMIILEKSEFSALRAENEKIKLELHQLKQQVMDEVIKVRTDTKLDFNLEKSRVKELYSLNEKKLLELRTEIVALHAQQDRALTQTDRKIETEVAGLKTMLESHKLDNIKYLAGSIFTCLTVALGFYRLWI
Chain of UniProt Q14681 (Q14681 whole entry, looked up): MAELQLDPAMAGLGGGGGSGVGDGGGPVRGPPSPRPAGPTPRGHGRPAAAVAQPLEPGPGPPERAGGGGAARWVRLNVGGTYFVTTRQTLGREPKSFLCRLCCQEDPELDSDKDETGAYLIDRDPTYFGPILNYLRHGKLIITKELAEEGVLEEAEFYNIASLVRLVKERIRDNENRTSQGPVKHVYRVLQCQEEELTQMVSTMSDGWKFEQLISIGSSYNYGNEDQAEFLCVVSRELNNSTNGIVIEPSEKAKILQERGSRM

Compound in the experiment: FC(F)(F)c1ccc(/C=C/c2nc(COc3ccc(CCCCn4ccnn4)cc3)co2)cc1 [mubritinib]
In words: log2 fold change, soluble protein after heating vs DMSO (PISA); higher = thermal stabilisation; K562 cells, 10 uM, 30 min; active = over 0.2 and 3.5 SD of the protein, either way, in both replicates (recomputed). In short, it runs like this: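 K562 cells (2×10^6 cells/mL) were treated with 10 μM compound for 30 min, and aliquots were heated for 3 min over 48°C-58°C. Pooled aliquots were extracted in PBS with 0.5% NP-40 at 4°C, and the supernatant after 21,000xg for 90 min was measured by TMTpro 16plex LC-MS/MS with channel sums equalised. Reported thermal stability, relative to control samples and from duplicates, is a log2 fold change.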
As for MIEF1 (UniProt Q9NQG6), the log2 fold change was -0.029.

In the case of LDAH isoform 2 (UniProt Q9H6V9), the log2 fold change is 0.094.

For MAPKAPK2 (UniProt P49137), the log2 fold change is -0.009.

For LIAS (UniProt O43766), the log2 fold change was 0.002.

Take MFSD5 isoform 2 (UniProt Q6N075): the log2 fold change was 0.128.

For the target LARP4B (UniProt Q92615), the log2 fold change was -0.038.

LAMP2 (UniProt P13473): the log2 fold change is 0.017.

As for MAGEC2 (UniProt Q9UBF1), the log2 fold change is -0.015.

As for IGFBP4 (UniProt P22692), the log2 fold change is -0.15.

Regarding ILF3 isoform 7 (UniProt Q12906), the log2 fold change is -0.031.

As for LTV1 (UniProt Q96GA3), the log2 fold change is 0.042.

Turning to MICU2 (UniProt Q8IYU8), the log2 fold change was -0.155.

In the case of MCUR1 (UniProt Q96AQ8), the log2 fold change was 0.044.

Turning to KDM1A isoform 2 (UniProt O60341), the log2 fold change is 0.095.

As to LEMD2 (UniProt Q8NC56), the log2 fold change was -0.021.

LRRFIP1 (UniProt Q32MZ4): the log2 fold change was 0.035.

Turning to LPIN1 isoform 7 (UniProt Q14693), the log2 fold change was 0.095.

As for MFN1 (UniProt Q8IWA4), the log2 fold change is -0.01.

Regarding KIF1B isoform 4 (UniProt O60333), the log2 fold change is -0.004.

Consider MFGE8 (UniProt Q08431), for which the log2 fold change was -0.096.

As to MCCC2 (UniProt Q9HCC0), the log2 fold change was -0.015.

Turning to MICU1 isoform 3 (UniProt Q9BPX6), the log2 fold change is -0.064.

Turning to LARP1 (UniProt Q6PKG0), the log2 fold change is -0.011.

As for MEPCE (UniProt Q7L2J0), the log2 fold change was -0.018.

Turning to MAD2L1 (UniProt Q13257), the log2 fold change was 0.042.

With KCTD2 (UniProt Q14681), the log2 fold change is 0.113.

For LYPLA2 (UniProt O95372), the log2 fold change was 0.013.

Take INPP5B (UniProt P32019): the log2 fold change is 0.018.

On to IPO11 isoform 2 (UniProt Q9UI26), for which the log2 fold change was 0.069.

Turning to MARCKS (UniProt P29966), the log2 fold change is -0.017.

For KIF2C (UniProt Q99661), the log2 fold change was 0.081.

Regarding LPCAT3 (UniProt Q6P1A2), the log2 fold change was 0.034.

As to KTN1 (UniProt Q86UP2), the log2 fold change is -0.032.

With MIF (UniProt P14174), the log2 fold change is 0.021.

Consider LUC7L3 (UniProt O95232), for which the log2 fold change is 0.02.

On to LUC7L (UniProt Q9NQ29), for which the log2 fold change was -0.099.

For the target KPNA1 (UniProt P52294), the log2 fold change is -0.06.

As for KSR1 (UniProt Q8IVT5), the log2 fold change is -0.233.

Consider MAP2K2 (UniProt P36507), for which the log2 fold change was 0.017.
